VACV E9 pol inh = blocks vaccinia virus processive DNA synthesis; in vitro processive DNA synthesis, absorbance read-out; active compounds read low; hit rate 0.94% among 46,000; AID 493162; normalized absorbance, % (concentration not given with the values); in the data active = normalized absorbance mostly below about 85%, no sharp cut-off; inactive = mostly above about 86%
The depositor's hits bear a star. Only a selection was taken, and hits are over-represented in it overall.

`CCC(C)NC(=O)c1cc(S(=O)(=O)N2CCc3ccccc3C2)ccc1Cl` (stereo not drawn) gave VACV E9 pol inh 102.
`CC(C)(C)SCC(O)Cn1c2ccc(Cl)cc2c2cc(Cl)ccc21` (stereo not drawn) gave VACV E9 pol inh 100.
Cc1cccc(Cn2nc(Cc3cccnc3)c3ccccc3c2=O)c1 was read as VACV E9 pol inh 101.
`Cc1ccc(S(=O)(=O)Nc2ccc(Br)cc2C(NCC(=O)O)c2ccccc2)cc1` (stereo not drawn) gave VACV E9 pol inh 68*.
CN(CC(O)Cn1c2ccccc2c2ccccc21)S(C)(=O)=O (stereo not drawn) was read as VACV E9 pol inh 109.
CCOC(=O)c1cccc2c1-c1ccccc1/C2=N/O was read as VACV E9 pol inh 94.
`O=C(O)c1ccc2c(c1)N(Cc1ccc(Cl)cc1)CCS2` gave VACV E9 pol inh 72*.
COc1ccccc1C(=O)OCC(=O)C(C)(C)C was read as VACV E9 pol inh 102.
`CCn1ncc(C2=NOC(C(=O)NC3CCCCC3)C2)c1C` (stereo not drawn) gave VACV E9 pol inh 103.
`O=C(O)COCC(=O)NC1CCN(Cc2c(F)cccc2Cl)CC1` gave VACV E9 pol inh 88.
Screening O=C(NCCc1ccccc1)c1cc2n(n1)C(C(F)(F)F)CC(c1ccc(Br)cc1)N2 (stereo not drawn) returned VACV E9 pol inh 100.
For CCOC(=O)c1cccc2c1-c1ccccc1C2=O the results were VACV E9 pol inh 92.
Screening CCNc1nc(SCc2ccc(Cl)cc2)nc2sc3c(c12)CCN(C)C3 returned VACV E9 pol inh 53*.
For C/C(=N\N)c1ccc2ccccc2c1 the results were VACV E9 pol inh 83*.
Screening c1ccc(NCC2COc3ccccc3O2)nc1 (stereo not drawn) returned VACV E9 pol inh 107.
For O=C(/C=C/c1ccco1)Nc1cccc(NC(=O)/C=C/c2ccco2)n1 the results were VACV E9 pol inh 85*.
For CCC12CC3CC(O)(CC(O)(C3)C1)C2 the results were VACV E9 pol inh 99.
For CCC(=O)Nc1nc2c(C)c(C)ccc2s1 the results were VACV E9 pol inh 100.
Cc1ccc(/C=C/C(=O)O)o1 was read as VACV E9 pol inh 91.
`O=C(COC(=O)c1ccc(N2C(=O)c3ccccc3C2=O)cc1)c1ccccc1` gave VACV E9 pol inh 100.
Screening C=CCc1cccc2cc(C(N)=S)c(=N)oc12 returned VACV E9 pol inh 103.
For COc1ccc(C2CC(C3(C)CCCCC3)=NO2)cc1 (stereo not drawn) the results were VACV E9 pol inh 94.
`O=C(O)Cn1cc(C(=O)C2CC2)c2ccccc21` gave VACV E9 pol inh 89.
O=C(COc1ncnc2ccccc12)NC(c1ccccc1)c1ccccc1 was read as VACV E9 pol inh 96.
`c1ccc(-c2csc3nc4ccccc4n23)cc1` gave VACV E9 pol inh 86.
Screening CCOC(=O)N1CCC(N2C(=O)c3ccc(C(=O)O)cc3C2=O)CC1 returned VACV E9 pol inh 102.
Screening Cc1ccc2c(c1)-c1onc(C(=O)NC3CCCc4ccccc43)c1CO2 (stereo not drawn) returned VACV E9 pol inh 100.
Screening N#Cc1c(N2CCCC2=O)sc2c1CCC2 returned VACV E9 pol inh 118.
`OC(CNC1CCCC1)Cn1c2ccccc2c2ccccc21` (stereo not drawn) gave VACV E9 pol inh 80*.
CCCOC(=O)Nc1sc2c(c1C(N)=O)CCC2 was read as VACV E9 pol inh 105.
Screening NC(=O)NC(=O)CC1Nc2ccccc2NC1=O (stereo not drawn) returned VACV E9 pol inh 99.
Screening CC1=[N+](S(=O)(=O)c2ccc(Cl)cc2)CCN1 returned VACV E9 pol inh 94.
`O=C1Nc2ccc(S(=O)(=O)N(CCO)CCO)c3cccc1c23` gave VACV E9 pol inh 100.
`C=CCN1C(=O)C(C(=O)Nc2ccccc2)C2CC1(C)Oc1ccccc12` (stereo not drawn) gave VACV E9 pol inh 108.
Cc1ccc(CN2COc3c(Cl)cc4c(C)c(C)c(=O)oc4c3C2)cc1 was read as VACV E9 pol inh 69*.
For Cc1nc2ccccc2c2oc(C(=O)NCCN(C)C3CCCCC3)cc12 the results were VACV E9 pol inh 46*.
`Cc1ccc(CCNC(=O)c2coc3nc4ccccc4nc23)cc1` gave VACV E9 pol inh 103.
For O=S(=O)(NC1CCCCC1SC1=NCCS1)c1ccc(Cl)cc1 (stereo not drawn) the results were VACV E9 pol inh 107.
`O=C(/C=C/C=C/c1ccco1)c1ccccc1` gave VACV E9 pol inh 83.
Screening CC(C)C(=O)Nc1ccccc1-c1nc2ccccc2[nH]1 returned VACV E9 pol inh 94.
For O=C(NCc1ccc(Cl)c(Cl)c1)c1c[nH]c2ccccc12 the results were VACV E9 pol inh 96.
`O=C1c2ccccc2NC(c2cccc(O)c2)N1O` (stereo not drawn) gave VACV E9 pol inh 96.
For S=c1nccc(-c2ccc(-c3cccs3)s2)[nH]1 the results were VACV E9 pol inh 98.
Screening CCC1CCc2nc3sc(C(=O)NC(C)c4ccccc4)c(N)c3cc2C1 (stereo not drawn) returned VACV E9 pol inh 99.
For COc1ccc(C(=O)CSc2nc3ccccc3c(=O)n2-c2ccc(C)cc2)cc1 the results were VACV E9 pol inh 96.
For CS[C@H](C)[C@H](OC(C)=O)C(=O)N(C)CCN(C)C (tested in a mixture with another compound) the results were VACV E9 pol inh 15*.
For O=C(CC(c1ccccc1)c1cc(Cl)ccc1O)N1CCCCC1 (stereo not drawn) the results were VACV E9 pol inh 93.
Screening C=CCN1C(=O)CSC1=Nc1ccc(S(=O)(=O)Nc2nccc(C)n2)cc1 returned VACV E9 pol inh 100.
Cc1cc(N(C)Cc2ccccc2)nc2cc(O)ccc12 was read as VACV E9 pol inh 77*.
Screening O=S(=O)(NCCc1csc(-c2cccnc2)n1)c1ccccc1 returned VACV E9 pol inh 101.
`CN1CCN(Cc2c3ccccc3cc3ccccc23)CC1` gave VACV E9 pol inh 88.
For CCc1ccc(N2Cc3ccccc3C2=N)cc1 the results were VACV E9 pol inh 99.
CCc1ccc(OCCCC(=O)Nc2ncn[nH]2)cc1 was read as VACV E9 pol inh 101.
For CC(Sc1ncnc2sc3c(c12)CCCC3)C(=O)O (stereo not drawn) the results were VACV E9 pol inh 99.
Screening COc1ccccc1-c1nnc(C2CCN(C(=O)c3ccccc3)CC2)o1 returned VACV E9 pol inh 101.
For COc1ccc(N=Cc2ccccc2F)cc1 the results were VACV E9 pol inh 52*.
c1cc(N2CCOCC2)ccc1NC1=NCCS1 was read as VACV E9 pol inh 89.
Screening COc1ccc2c(c1)c1c3n2CCN=C3N(C)CC1 returned VACV E9 pol inh 58*.
Screening CCN(CC)CC(O)Cn1c2ccccc2c2ccccc21 (stereo not drawn) (tested in a mixture with another compound) returned VACV E9 pol inh 76*.
For O=C(Nc1nc(=S)ss1)c1ccccc1Cl the results were VACV E9 pol inh 69*.
Screening CN(C)/C=C/C(=N)SCc1c(F)cccc1Cl returned VACV E9 pol inh 75*.
O=C(CCSc1ccccc1)NC12CC3CC(CC(C3)C1)C2 was read as VACV E9 pol inh 99.
For CC(C)(C)C(=O)NCC(c1cccs1)N1CCOCC1 (stereo not drawn) the results were VACV E9 pol inh 94.
Clc1ccc(Oc2ccc(N=Cc3ccc(I)o3)cc2)cc1 was read as VACV E9 pol inh 100.
`O=C(COC(=O)Cc1cccc(C(F)(F)F)c1)NC1CCCCC1` gave VACV E9 pol inh 98.
c1ccc(CN2CN=C(Nc3nc4ccccc4s3)NC2)cc1 was read as VACV E9 pol inh 108.
Screening O=C(O)c1c2ccccc2cc2ccccc12 returned VACV E9 pol inh 100.
O=C(Nc1ccccc1)c1c[nH]c(=O)n(-c2ccccc2)c1=O was read as VACV E9 pol inh 101.
Screening O=C(CSc1nncn1-c1ccccc1)Nc1c(F)c(F)c(F)c(F)c1F returned VACV E9 pol inh 100.
